From ChEMBL document CHEMBL3988442, “University of Dundee, Small-Polar-MMV Screening Library” (2021)
Hit rate of the full screen: of about 38,000 compounds, about 1,200 (3.2%) showed an effect of 50% or more. The median lay at about -58%. This is one part of a sample in which strong results are shown more often than they occur.

tested on: Plasmodium falciparum; assay: Calibr Malaria Delayed Death Assay SOP; format: functional, organism-based; design: scale not given: in the data most compounds retested in dose-response had high values; conditions: concentration 4.99e-06 (unit not given; other assays of the set use mol/L)

SMILES | Percent Effect [%]
CC(NC(=O)NCc1cscn1)c1ccc(N2CCOCC2)cc1 (stereo unspecified) | -60.07
Cc1nnc(SCc2cccc(F)c2)n1CC(N)=O | -112.6
Cc1ccc(CN2Cc3nnn(C)c3C(COCC(=O)N(C)C)C2)s1.O=C(O)C(F)(F)F (stereo unspecified) | -90.04
CC(C)NC(=O)[C@@H]1C[C@H]2NCC[C@H]2O1.Cl | -114.2
Cc1ccc([C@]2(O)CC[C@H]3CN(Cc4cccc(F)c4F)C[C@H]32)nc1.O=C(O)CC(O)(CC(=O)O)C(=O)O | 43.22
O=C(NCc1cccs1)[C@@H]1CC[C@@H]2[C@@H](CCN2CC2CCC2)O1.O=C(O)C(F)(F)F | 20.57
Cc1nc(N2CCCC2)nc2c1CN(C(C)C)CC2.O=C(O)C(F)(F)F | -39.09
Clc1cccc(C(NCc2ncc[nH]2)c2ccccn2)c1 (stereo unspecified) | 86.37
OCC1(O)CCCN(Cc2ccccc2OCCc2ccccc2)CC1 (stereo unspecified) | 64.9
Cc1nc(CN2CCCC(NCCc3ccccc3Cl)C2)no1 (stereo unspecified) | 81.78
CN(CCO)CC1COCCN1C(=O)C1CCCCC1.O=CO (stereo unspecified) | -110.9
Cn1cc(CNCCc2cccnc2)c(-c2cccnc2)n1 | -43.46
Cc1ccc(CNC(=O)c2cc(C)n(C)n2)o1 | -43.25
Clc1ccc(CN2CCCC(Cn3cncn3)C2)c2ncccc12 (stereo unspecified) | 63.13
CCC(=O)NCC(=O)N(C)C(c1ccc(Cl)cc1)c1cccnc1 (stereo unspecified) | -30.63
FC1(F)CCN(Cc2cccnc2)CC12CCN(c1cnccn1)C2.O=C(O)C(F)(F)F.O=C(O)C(F)(F)F.O=C(O)C(F)(F)F (stereo unspecified) | -45.54
N#Cc1cc(Br)ccc1NC1CCN(CC(N)=O)CC1 | 19.71
Cc1ccccc1CN1CCC2(CCCN2C(=O)C(C)C)CC1 | -62.94
CCOCC(O)CN1CCN(C(=O)c2ccc(OC)cc2)CC1 (stereo unspecified) | -30.2
COc1ccc(F)c(CN2CCCC3(CCN(C(=O)CSC)C3)C2)c1 (stereo unspecified) | -70.9
Cc1ccc(NCCCc2c(C)noc2C)nn1 | -93.73

SMILES | Percent Effect [%]
CCN(C)C[C@@H]1CN(Cc2cccc(O)c2)C[C@@H]1CO | -20.19
CN1CCN(Cc2nnc(C3CCN(C(CO)CO)CC3)n2C)CC1 | -107
COc1ncccc1CN1CC[C@H]2[C@H]1CCN2CCN(C)C.O=C(O)C(F)(F)F.O=C(O)C(F)(F)F.O=C(O)C(F)(F)F.O=C(O)C(F)(F)F | 52.47
CC(C)[C@H](NC(=O)Cn1nc2c(cc1=O)CCCC2)C(=O)O | -82.81
Cc1ccccc1-c1noc(CN2CCn3c(nnc3C3CC3)C2)n1 | 50.31
NC(=O)[C@H]1CCCN(c2nccc(-c3c[nH]nc3-c3cccnc3)n2)C1 | -58.34
CCCS(=O)(=O)N1CCC2(CC1)CC(Nc1ncccn1)CO2 (stereo unspecified) | -70.84
CCN(CC)c1nc(C)cc(C(=O)Nc2cnn(CC)c2)n1 | -148
CC(C)CC(=O)NCCCn1cncn1 | -49.15
Fc1cnc(N2C[C@H]3CCC[C@@]3(COc3ccccn3)C2)nc1.O=C(O)C(F)(F)F.O=C(O)C(F)(F)F | 3.485
CCC(Nc1nc(CCN)nc2ccccc12)c1cccs1 (stereo unspecified) | 62.16
Cn1cc(C2CC(=O)NC23CCN(C(=O)NC2CC2)CC3)cn1 (stereo unspecified) | -54.83
Clc1cc(NCc2ccncc2)nc2[nH]ccc12 | 63.3
COc1ccccc1C(=O)N1CCCC1c1ncc2c(n1)CCNC2.Cl (stereo unspecified) | -133.7
CCc1nc(CN2CCCC2C(=O)NC2CC2)cs1 (stereo unspecified) | -16.64
Cl.c1cc(CNCc2ccnc(N3CCOCC3)c2)c2c(c1)OCO2 | -34.78
CSCC(=O)N1CCOC(c2nc(C(C)C)n[nH]2)C1 (stereo unspecified) | -97.79
CC/N=c1\nc(NCC)nc2n1C(O)(Nc1ccc(C)cc1C)CS2 (stereo unspecified) | -60.63
O=C(CCNS(=O)(=O)c1ccccc1F)NCc1ccoc1 | -33.2
COc1ccc(Oc2ccc(C(F)(F)F)cn2)cc1CN1CCCC1 | 49.66
COc1ccccc1CNC(C)c1ccc2[nH]c(=O)[nH]c2c1 (stereo unspecified) | -107.7

SMILES | Percent Effect [%]
Fc1ccc(CN2CCn3cc(Cn4cccn4)nc3C2)cc1.O=C(O)C(F)(F)F | 43.38
Cc1nc(-c2cccc(C(=O)O)c2)cc(C2CCCN(C(C)C)C2)n1 (stereo unspecified) | -116.2
CCn1ncc(-c2cc(C(F)(F)F)nc(N3CCC(N)CC3)n2)c1C | 64.36
CSCC[C@H](NC(=O)CCn1ccc2c(Cl)cccc21)C(=O)O | -54.73
Cc1ccccc1-c1cc(NC(=O)CC(C)C)n(CCO)n1 | -65.33
CN(Cc1cccc(F)c1)C(=O)CN1CCOC(Cn2cncn2)C1 (stereo unspecified) | -118.2
CCN1CCC2(CC1)CC(NC(=O)c1csnn1)c1ccccc1O2.O=C(O)C(F)(F)F (stereo unspecified) | -39.08
O[C@H]1[C@H](NCCc2cnccn2)c2ccccc2C12CCNCC2 | -10.61
Cc1csc(C(=O)N2CCCC(c3[nH]ncc3S(C)(=O)=O)C2)c1 (stereo unspecified) | -79.4
CSCC(=O)N1CCOC(c2nc(C(C)(C)C)n[nH]2)C1 (stereo unspecified) | -128.5
C[C@@H]1CN(C(=O)CCN2CCCC2)CC[C@@]1(O)C1CCOCC1 | -34.11
CC1=N[C@@]2(CC[C@@H]3CN(Cc4ccccc4F)C[C@@H]32)C(=O)N1CC1CC1.O=C(O)C(F)(F)F | 66.32
CCOC(=O)N1CCN(c2nc(C)ncc2CC)CC1 | -56.83
O=C1CC(c2ccc3c(c2)OCO3)c2c(n3ccsc3nc2=O)N1 (stereo unspecified) | -91.85
CC(O)CN1CCC(CN(C)CC(=O)NC(C)C)CC1 (stereo unspecified) | -132.6
Cc1cnn(C2CN(CC(=O)NCCc3cccs3)C2)c1 | -35.32
CC(C)CN1CC(C(=O)NCCOc2ccc3c(c2)OCO3)CC1=O (stereo unspecified) | -115.4
CS(=O)(=O)CCCNc1cccc(COC2CCCCC2)c1 | -119.3
CC(C)N(CC1CCCN(CC(N)=O)C1)C(=O)OC(C)(C)C (stereo unspecified) | -15.39
